About 83,000 compounds went through this panel and 20% of them were active in at least one assay; those are over-represented in the sample as a whole.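 Treatment: one concentration, 48 hours, 96-well format. Scoring: percent growth, with anything below 10 considered active.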 A number with no mark means an inactive call. The source made the active and inactive calls.
How the values were obtained:
Assay in all cases: NCI-60 one-dose screen, 48 h (100 = growth as untreated, 0 = no growth, -100 = all killed)
HCT-15 colon = conditions: 10 µM unless noted
HT29 colon = conditions: 10 µM unless noted
SNB-75 CNS = conditions: 10 µM unless noted
SNB-19 CNS = conditions: 10 µM unless noted
U251 CNS = conditions: 10 µM unless noted
PC-3 prostate = conditions: 10 µM unless noted
SK-MEL-5 melanoma = conditions: 10 µM unless noted
UACC-62 melanoma = conditions: 10 µM unless noted
LOX IMVI melanoma = conditions: 10 µM
SK-MEL-28 melanoma = conditions: 10 µM unless noted

SMILES	growth (HCT-15 colon)	growth (HT29 colon)	growth (SNB-75 CNS)	growth (SNB-19 CNS)	growth (U251 CNS)	growth (PC-3 prostate)	growth (SK-MEL-5 melanoma)	growth (UACC-62 melanoma)	growth (LOX IMVI melanoma)	growth (SK-MEL-28 melanoma)
C#CCOc1ccc(/C=N/Nc2nc(-c3ccc(Cl)cc3)cs2)cc1OC	45.7%	69.3%	80.1%	74.6%	64.6%	29.9%	6.66% (active)	54.7%	58.6%	79.5%
Cc1ccc(S(=O)(=O)c2nc(S(=O)(=O)c3ccc(C)cc3)c(Cl)s2)cc1	-87.6% (active)	-77.5% (active)	108%	81.4%	-38.5% (active)	18%	76.4%	39.7%	-93% (active)	29.4%
Cn1cc(-c2nc(N)nnc2-c2c[nH]c3ccc(F)cc23)c2cc(Br)cnc21	3.56% (active)	-50.6% (active)	-15.8% (active)	22.9%	1.09% (active)	8.22% (active)	-81.5% (active)	13.3%	13.9%	24%
CN(C)c1nc(NCCNS(=O)(=O)c2ccc(C(=O)/C=C/c3ccc(F)cc3)cc2)nc(Nc2ccc(F)cc2)n1	-91.7% (active)	-100% (active)	-16.4% (active)	-74.8% (active)	-100% (active)	-75.2% (active)	-99.6% (active)	-97.1% (active)	-100% (active)	-100% (active)
O=C(NN1C(=O)/C(=C/C=C/c2ccc([N+](=O)[O-])o2)SC1=S)c1ccc(Cl)cc1	-75.6% (active)	-76.4% (active)	-93.4% (active)	-100% (active)	-97.4% (active)	-34.7% (active)	-100% (active)	-100% (active)	-97.3% (active)	-99.7% (active)
Cc1cc(C)cc(NC(=O)Cn2cc(COn3nnc4ccccc43)nn2)c1	106%	104%	96.3%	96.2%	103%	97.9%	101%	96.9%	100%	100%
CCOC(=O)C1=C(N)N(c2ccccc2)C2=C(C(=O)CC(C)(C)C2)C1c1ccc([N+](=O)[O-])cc1 (stereo not given)	86.4%	99.4%	104%	94%	101%	68%	96.5%	66.6%	85.5%	105%
CC1[C@H]2[C@H](C[C@H]3[C@@H]4CC=C5c6sc(Nc7ccccc7F)nc6CC[C@]5(C)[C@H]4CC[C@@]32C)O[C@]12CC[C@@H](C)CO2 (stereo not given in full)	-80% (active)	-79.3% (active)	-55.6% (active)	-37.5% (active)	-88.2% (active)	-47.2% (active)	-58.1% (active)	-70.8% (active)	-90.4% (active)	-97.1% (active)
C#CCOc1ccc(/C=N/Nc2nc(-c3ccc(F)cc3)cs2)cc1OC	41.2%	78.8%	81.8%	77.5%	89.4%	24.2%	3.86% (active)	46.7%	62.4%	76.5%
COc1ccc2[nH]cc(-c3nnc(N)nc3-c3cn(C)c4ncc(Br)cc34)c2c1	68.5%	82.6%	31.7%	69.6%	75.1%	72.9%	85.7%	68.5%	71.9%	54%
O=C(c1ccccc1)C(c1c[nH]c2ccccc12)c1c[nH]c2ccccc12	13%	22.9%	72.4%	91.7%	59.9%	38.6%	92.5%	60.4%	-48.4% (active)	76.9%
Nc1nc(-c2ccccc2)c(N=Nc2ccc(Cl)cc2[N+](=O)[O-])s1	94.4%	100%	80.1%	89.2%	92.4%	87.1%	98.8%	77.3%	88.2%	107%
Cc1nc(Nc2ccccn2)sc1C(=O)CC(SCC(=O)Nc1ccc(Cl)cc1)c1ccccc1F (stereo not given)	2.33% (active)	-28.4% (active)	16.5%	11%	-21.1% (active)	43.2%	4.3% (active)	-10.6% (active)	-22.5% (active)	24.1%
O=C(CN1C(=O)/C(=C/c2ccccc2Cl)SC1=S)N1CCOCC1	45%	96.4%	109%	92.4%	93.4%	102%	98.9%	83.2%	48.2%	98.8%
CC(C)C(C(=O)O)n1c(O)c(/C=C2/C=c3cc4c(cc3=NC2=O)OCO4)sc1=S (stereo not given)	101%	119%	101%	94.4%	106%	106%	103%	89.2%	94%	110%
C#CCOc1cc(N(CC)CC)ccc1C(C(=O)NC(C)(C)C)N(C(=O)C1CCc2cc(F)ccc2O1)c1cc(C)cc(C)c1 (stereo not given)	31.9%	40.4%	45.7%	38.3%	19.5%	13.2%	44.7%	33.8%	32.5%	62.9%
Cc1ccc(C2CC(c3ccc(S(=O)(=O)NCCNc4nc(Nc5ccc(F)cc5)nc(N(C)C)n4)cc3)=Nc3c(N)nc(N)nc3N2)cc1 (stereo not given)	29.1%	-14.3% (active)	77.7%	60.4%	47.3%	33.5%	29.1%	63.7%	6.81% (active)	59.8%
CC1(C)CC[C@]2(C(=O)O)CC[C@]3(C)C(=CCC4[C@@]5(C)C[C@@H](O)[C@@H]6OC(c7ccccc7F)OC[C@@]6(C)C5CC[C@]43C)C2C1 (stereo not given in full)	5.25% (active)	2.5% (active)	29.1%	20.3%	3.62% (active)	16%	-34.6% (active)	0.203% (active)	-1.57% (active)	19.7%
CC1(C)CC[C@]2(C(=O)O)CC[C@]3(C)C(=CCC4[C@@]5(C)C[C@@H](O)[C@@H]6OC(c7ccc(F)cc7)OC[C@@]6(C)C5CC[C@]43C)C2C1 (stereo not given in full)	13.4%	25.4%	82.3%	34.9%	14.7%	17.6%	17.2%	45.5%	19.9%	53.9%
Cc1ccc(NC(=O)CN2CCN(c3ncnc4c3cnn4-c3ccccc3)CC2)cc1	50.3%	93.8%	103%	85.9%	86.5%	65.5%	77.6%	69.3%	23.3%	86.5%
COc1cc2oc(-c3cccc(NC(=O)[C@H](CC(N)=O)NC(=O)OC(C)(C)C)c3)cc(=O)c2c(OC)c1OC	99.8%	97.8%	95.9%	96%	90.1%	75.8%	87.6%	82%	81.5%	94%
Cc1cccc(-c2nc(Nc3ccc(C)c(S(N)(=O)=O)c3)c3ccccc3n2)c1	-19.4% (active)	18%	91.5%	32.5%	29.4%	15.7%	29.5%	43%	-34.7% (active)	38.9%
O=C(c1ccccc1)c1ccc2nc(-c3ccc(F)cc3)[nH]c2c1	23.4%	63.6%	82%	75.2%	-26.5% (active)	56.4%	60.2%	43.2%	14.3%	63.3%
O=C(Nc1ccccc1)N1CCN(c2cc(-c3cn(-c4ccccc4)nc3-c3cccc(O)c3)ccn2)CC1	21.4%	75.8%	101%	81.9%	63%	43%	40%	50.4%	69.1%	73.2%
Cc1ccc(/C=C/c2n(Cc3ccc4ccccc4c3)c3ccccc3[n+]2Cc2ccc3ccccc3c2)cc1	-86.2% (active)	-50.4% (active)	-88.3% (active)	-58.5% (active)	-42.1% (active)	-88.3% (active)	-100% (active)	-63.6% (active)	-87.9% (active)	-92.3% (active)
CN(C)c1nc(NCCNS(=O)(=O)c2ccc(C3=Nc4c(N)nc(N)nc4NC(c4ccc(C(F)(F)F)cc4)C3)cc2)nc(Nc2ccc(F)cc2)n1 (stereo not given)	18.7%	-69.6% (active)	31.7%	22.9%	0.0667% (active)	17.8%	-77.1% (active)	-51% (active)	-78.2% (active)	14%
